For 20 compounds, growth inhibition results are on record in PubChem BioAssay (NCI).

Test [1] in a line: NCI Yeast Anticancer Drug Screen. Data for the rad50 strain (AID 155).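 Note: 0% = growth of vehicle-only cultures of the same strain.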 As to conditions: S. cerevisiae rad50 strain growth inhibition; at 50.0 µM; stronger effect = higher value. In outline: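 Vehicle-treated cultures provide the reference for the growth inhibition reported for compound-exposed, repair-deficient yeast.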
Test [2] is described as follows: NCI Yeast Anticancer Drug Screen. Data for the mec2-1 strain (AID 157). As to conditions: S. cerevisiae mec2-1 strain, at 50.0 µM, stronger effect = higher value. The procedure, abridged: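 Yeast mec2-1 mutant treated with compound. Readout: growth inhibition vs vehicle controls.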
Test [3] is described as follows: NCI Yeast Anticancer Drug Screen. Data for the sgs1 mgt1 strain (AID 161).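 Note: 0% = growth of cultures given vehicle only.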 As to conditions: S. cerevisiae sgs1 mgt1 strain, at 50.0 µM, stronger effect = higher value. In outline: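 Genetically altered yeast, compound exposure, growth inhibition relative to vehicle.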
Test [4] in a line: NCI Yeast Anticancer Drug Screen. Data for the cln2 rad14 strain (AID 165).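 Note: 0% = growth equal to vehicle treated cultures.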 As to conditions: S. cerevisiae cln2 rad14 strain, at 50.0 µM, stronger effect = higher value. The procedure, abridged: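 cln2 rad14 yeast strain; compound exposure; growth inhibition read vs vehicle controls.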
The nature of test [5]: NCI Yeast Anticancer Drug Screen. Data for the bub3 strain (AID 167). As to conditions: S. cerevisiae bub3 mutant strain, at 50.0 µM, stronger effect = higher value. In outline: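 Mutant yeast screening strain plus compound; vehicle-treated cultures serve as the 0% inhibition reference.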
A short description of test [6]: NCI Yeast Anticancer Drug Screen. Data for the mlh1 rad18 strain (AID 175). As to conditions: S. cerevisiae mlh1 rad18 strain growth inhibition; at 50.0 µM; stronger effect = higher value. The procedure, abridged:
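Yeast w/ defined DNA-repair lesions; compound exposure; growth vs vehicle controls → % inhibition.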

Structures are written as SMILES. Compounds without any hit were thinned out: in the full panel of roughly 79,000, 15% have a hit. A number with no mark means an inactive call. Active and inactive are the calls of the source. Cut-off read from the data, not from the text of the source: active = growth inhibition above about 70%; inactive = the rest.

As for `COc1ccc(NS(=O)c2ccccc2OC)cc1` (stereo not given), the growth inhibition in test [1] was 2.7%; in test [2] it was 4.5%; in test [3] it was 14.3%; in test [4] it was -18.9%; in test [5], 8.05%; in test [6], 5.5%.
As for `Cc1ccccc1C(O)(c1nccn1C)c1nccn1C`, the growth inhibition in test [1] was 8.75%; in test [2], 5.5%; in test [3] it was 19.9%; in test [4] it was 9.55%; in test [5] it was 18.2%; in test [6] it was 37.3%.
For the compound `O=C(N/C(=C/c1ccccc1)C(=O)N1CCN(C(=O)/C(=C\c2ccccc2)NC(=O)c2ccccc2)CC1)c1ccccc1`, the growth inhibition in test [1] is 0.9%; in test [2], -0.45%; in test [3], -8.05%; in test [4] it was -5.7%; in test [5] it was -6.8%; in test [6] it was -2.95%.
Turning to `COc1cccc2cc(-n3nnc4ccccc43)c(=O)oc12`, the growth inhibition in test [1] is -8.6%; in test [2] it was 18.1%; in test [3], 4.6%; in test [4] it was 7.6%; in test [5], 25.8%; in test [6], 9.85%.
`CCCCNC(=O)OCC`: the growth inhibition is -34.5% in test [1]; -25.6% in test [2]; 2.4% in test [3]; -26.8% in test [4]; -0.35% in test [5]; 5.9% in test [6].
As to `Cc1cc2c(cc1C)[n+](=O)c(C(=O)C/C(=N/OCCCc1ccccc1)C(=O)Nc1cc(Cl)ccc1Cl)c(C)n2[O-]`, the growth inhibition in test [1] is -35.1%; in test [2], 1.8%; in test [3] it was -7.2%; in test [4], 19.2%; in test [5] it was 9.1%; in test [6], -10.3%.
For the compound `O=[N+]([O-])c1ccc2cccc3c2c1CC3`, the growth inhibition in test [1] is 24.4%; in test [2], 18.1%; in test [3], 1.85%; in test [4] it was -19.4%; in test [5] it was 8.95%; in test [6], 22.6%.
In the case of `CCCCC(=CC(C)(C)C)CCCC`, the growth inhibition is 22.9% in test [1]; -2.4% in test [2]; -7.7% in test [3]; 7.95% in test [4]; 20.6% in test [5]; 14.5% in test [6].
Turning to `CCOC(=O)C(NC(=O)CC)(Nc1ccccc1OC)C(F)(F)F` (stereo not given), the growth inhibition in test [1] is -40.9%; in test [2], -28.6%; in test [3], -28.6%; in test [4], -17.3%; in test [5], -25.2%; in test [6], -31.5%.
On to `CC(=O)c1cccc(NC(=O)OCC2CC3C=CC2C3)c1` (stereo not given), for which the growth inhibition is 25.4% in test [1]; 27.1% in test [2]; 45.9% in test [3]; 4% in test [4]; 52.8% in test [5]; 52.3% in test [6].
As to `CC(=O)OCC(C)CCC(C)COC(C)=O` (stereo not given), the growth inhibition in test [1] was -22.2%; in test [2], -9.4%; in test [3], -21.8%; in test [4] it was -11.4%; in test [5] it was 0.45%; in test [6], -31.6%.
As to `COc1nc(C(=O)NNC(=O)c2nc(OC)c3ccccc3c2-c2ccccc2)c(-c2ccccc2)c2ccccc12`, the growth inhibition is -6.9% in test [1]; -5.8% in test [2]; -19.2% in test [3]; -8.7% in test [4]; -17% in test [5]; 1.3% in test [6].
For the compound `Cc1cc(N(CCC#N)CCC#N)ccc1/C(N=Nc1ccccc1)=N\NC(=O)c1ccccc1`, the growth inhibition in test [1] is 22.3%; in test [2], 16.6%; in test [3], 11.2%; in test [4], -8.5%; in test [5], -16.1%; in test [6], 31.8%.
For the compound `BrC1=CCC23CC=C(Br)[C@H]4CC2(COC3)C[C@@H]1O4` (stereo not given in full), the growth inhibition in test [1] is 25.2%; in test [2], -0.55%; in test [3], 0.6%; in test [4] it was -0.05%; in test [5], -19.4%; in test [6] it was -9.75%.
As for `CCOc1cc2c(cc1O)C(O)C[C@@H]1[C@@H]2CC[C@]2(C)[C@@H](O)CC[C@@H]12` (stereo not given in full), the growth inhibition is 14.8% in test [1]; -7.9% in test [2]; 22.7% in test [3]; 11.9% in test [4]; 24.2% in test [5]; 25.1% in test [6].
`CC(O)C(=O)OCCOc1ccccc1` (stereo not given): the growth inhibition in test [1] was 12.7%; in test [2], -6.3%; in test [3] it was -3.05%; in test [4], 5.5%; in test [5], -14.3%; in test [6] it was -140%.
As to `O=C(N=C1SCCS1)Nc1cccc(Cl)c1`, the growth inhibition in test [1] is 87% (active); in test [2], 5.7%; in test [3], 44%; in test [4], 11.3%; in test [5] it was 11.4%; in test [6], 37.2%.
Turning to `CCNC(=O)OCc1cc(Cl)cc(Cl)c1OC(=O)NCC`, the growth inhibition is 99.5% (active) in test [1]; 99.2% (active) in test [2]; 99.7% (active) in test [3]; 96.8% (active) in test [4]; 98.5% (active) in test [5]; 99.5% (active) in test [6].
For `CN1C=C([N+](=O)[O-])C(N2CCOCC2)C1N1CCOCC1` (stereo not given), the growth inhibition is 3.1% in test [1]; 0.65% in test [2]; -3.5% in test [3]; 3.1% in test [4]; -26.6% in test [5]; 20.9% in test [6].
As for `CCOC(=O)C(C)C(=O)C(C)C` (stereo not given), the growth inhibition in test [1] is -1.65%; in test [2], 0.5%; in test [3], 0.75%; in test [4], -11.8%; in test [5], 13.7%; in test [6], -9.35%.
